High-throughput results (PubChem BioAssay)
Compounds with a hit are over-represented: about 2.1% of the library has one in this group of screens.
PfHsp40 rescue: rescue of PfHsp40-mediated yeast toxicity. actives 0.68% (n = 340,000). S. cerevisiae expressing PfHsp40, growth rescue, ATP luminescence. AID 504582. growth rescue, % at 12.5 µM; in the data active means growth rescue above about 28%, passing the limit was not always enough; inconclusive means no clear call, values can overlap the other calls;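 further: yeast W303a lacking pdr1 and pdr3 grown in galactose medium; growth measured after three days at 30 °C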
ugtP null kill: kills S. aureus RN4220 lacking UgtP; actives 0.54% (n = 330,000); S. aureus RN4220 ugtP deletion, OD600 growth, 16 h; growth inhibition, % (test concentration not listed); in the data active means growth inhibition above about 68%
PrPC surface inh: cell surface PrPC inhibition, primary TR-FRET screen | P04156 | TR-FRET read-out | inhibition, % at 13.8 µM | actives 0.43% (n = 370,000) | AID 720596; in the data active means inhibition above about 24%
CCHFV vOTU inh: CCHFV vOTU protease inhibition; actives 0.55% (n = 370,000); AID 651958; Pep-AMC fluorescence; inhibition, % at 11.5 µM; in the data active means inhibition above about 30%
PrP UTR inh: inhibition of PrP 5' UTR reporter expression; actives 0.35% (n = 340,000); inhibition, % (concentration not given with the values); AID 488862; cell-based PrP 5' UTR mRNA reporter, plate reader; in the data active means inhibition above about 52%
Sa RN4220 lethal: S. aureus RN4220 growth inhibition | OD600, 16 h | actives 0.33% (n = 330,000) | inhibition, % (test concentration not listed); in the data active means inhibition above about 85%
PrPC TRFRET cf: confirmation of inhibitors of cell surface human prion protein. cell surface PrPC level, TR-FRET. actives 65% (n = 1,500). shares compounds with PrPC surface inh. inhibition, % at 13.8 µM. AID 743200; in the data active means inhibition above about 25%
LD9 cytotox: kills or reduces viability of LD9 cells in PrPc counter-screen; shares compounds with PrPC surface inh; LD9 cells cytotoxicity, luminescence viability; inhibition, % at 13.8 µM; actives 29% (n = 1,500); in the data active means inhibition above about 9.5%
Of the large screens only hits and unclear results are named; the others gave an inactive call (follow-up assays come after a bar, where shown).

Brc1ccc2ncnc(NCc3ccco3)c2c1	PrPC surface inh 26 | PrPC TRFRET cf 32 | LD9 cytotox 13
CC(=O)Nc1cccc(C(C)=NNC(=S)NC(C)C)c1	none (no result: PfHsp40 rescue, PrPC surface inh, CCHFV vOTU inh, PrP UTR inh)
Cc1cc2ccccc2n1CCNC(=O)Cc1cccc2ccccc12	PrPC surface inh 41 | PrPC TRFRET cf inactive | LD9 cytotox inactive
COc1ccccc1NS(=O)(=O)c1cccc(NC(=O)Nc2ccc(Cl)cc2)c1	PrPC surface inh 45 | PrPC TRFRET cf inactive | LD9 cytotox inactive
Cc1ccc(NS(=O)(=O)c2cc(C(=O)NCc3ccccn3)ccc2Cl)cc1	PrPC surface inh 40 | PrPC TRFRET cf 35 | LD9 cytotox inactive
Cc1ccc(-n2nc3c(=S)[nH]nc(C)c3c2C)cc1	PrPC surface inh 111 | PrPC TRFRET cf 122 | LD9 cytotox inactive
CC(=NNc1nc2ccccc2o1)c1cc2ccccc2cn1	PrPC surface inh 27 (no result: ugtP null kill, Sa RN4220 lethal) | PrPC TRFRET cf 32 | LD9 cytotox 49
O=C(O)c1ccccc1NS(=O)(=O)c1cccc(C(F)(F)F)c1	none
C=C1C(=O)C23C(O)C1CCC2C12CCCC(C)(COC(C)=O)C1C(O)C3(O)OC2 (stereo not drawn)	PrPC surface inh 75 (no result: ugtP null kill, Sa RN4220 lethal) | PrPC TRFRET cf 77 | LD9 cytotox 93
CC(CO)NC(=O)C1CC1C(NP(=O)(c1ccccc1)c1ccccc1)c1ccccc1 (stereo not drawn)	none (no result: PfHsp40 rescue, PrPC surface inh, CCHFV vOTU inh, PrP UTR inh)
O=C(Nc1ccc(N2CCN(C(=O)c3ccccc3)CC2)cc1)c1ccc([N+](=O)[O-])o1	PrPC surface inh 26 | PrPC TRFRET cf inactive | LD9 cytotox 93
COC(=O)CCCCC(=O)OC	none
Cc1ccc(NC(=O)CCC(=O)NN=Cc2coc3ccccc3c2=O)cc1	none (no result: PfHsp40 rescue, PrPC surface inh, CCHFV vOTU inh, PrP UTR inh)
Cc1ccc(CN2CCCCC(NC(=O)Nc3ccccc3-c3ccccc3)C2=O)cc1 (stereo not drawn)	PrPC surface inh 30 (no result: PfHsp40 rescue, ugtP null kill, PrP UTR inh, Sa RN4220 lethal) | PrPC TRFRET cf inactive | LD9 cytotox inactive
Cc1nc(SCCC(=O)O)c2ccccc2n1	PrPC surface inh 103 | PrPC TRFRET cf 119 | LD9 cytotox inactive
CCCn1c(N)c(C(=O)CSc2nncs2)c(=O)[nH]c1=O	PrPC surface inh 55 | PrPC TRFRET cf 67 | LD9 cytotox inactive
CCOc1ccc(C=NOCC(=O)Nc2ccc3c(c2)OCO3)cc1	none (no result: PfHsp40 rescue, PrPC surface inh, CCHFV vOTU inh, PrP UTR inh)
O=C(C[n+]1ccccc1)NN=Cc1c(F)cccc1Cl	none (no result: PfHsp40 rescue, PrPC surface inh, CCHFV vOTU inh, PrP UTR inh)
O=C(c1ccc(Cl)c(Cl)c1)c1cc(-c2ccccn2)c(N2CCOCC2)s1	PrPC surface inh 41 | PrPC TRFRET cf 52 | LD9 cytotox inactive
Cc1ccc(S(=O)(=O)Nc2ccccc2N(C)S(=O)(=O)c2ccc(C)cc2)cc1	PrPC surface inh 26 | PrPC TRFRET cf inactive | LD9 cytotox 9.7
Cc1ccc(S(=O)(=O)N2CCOC23CCN(C(=O)c2ccc(Cl)cc2Cl)CC3)cc1	PrPC surface inh 48 | PrPC TRFRET cf 32 | LD9 cytotox inactive
CCOC(=O)C1=C(N)n2c(sc(=Cc3ccco3)c2=O)=C(C(=O)OC(C)C)C1c1ccco1 (stereo not drawn)	none (no result: PfHsp40 rescue, PrPC surface inh, CCHFV vOTU inh, PrP UTR inh)
O=C(NC1CC1)C1=CC(C2CCCCC2)CC(OCc2ccc(CO)cc2)O1 (stereo not drawn)	none (no result: PfHsp40 rescue, PrPC surface inh, CCHFV vOTU inh, PrP UTR inh)
COc1ccc2nc(-c3ccccn3)[nH]c2c1	none
O=C(C(=Cc1ccccc1)c1ccccc1)N1CCCCC1	none (no result: PfHsp40 rescue, PrPC surface inh, CCHFV vOTU inh, PrP UTR inh)
Cc1ccc(OCc2nc3ccccc3n2C(C)C(=O)Nc2c(C)cccc2C)cc1 (stereo not drawn)	PrPC surface inh 33 (no result: PfHsp40 rescue, ugtP null kill, PrP UTR inh, Sa RN4220 lethal) | PrPC TRFRET cf 26 | LD9 cytotox inactive
Cc1cc2ccccc2n1CCNC(=O)COc1ccccc1	PrPC surface inh 42 | PrPC TRFRET cf 37 | LD9 cytotox inactive
Cc1n[nH]c(=O)nc1NN=Cc1cccs1	none (no result: PfHsp40 rescue, PrPC surface inh, CCHFV vOTU inh, PrP UTR inh)
Cc1cc2ccccc2n1CCNC(=O)c1ccc(S(=O)(=O)N2CCOCC2)cc1	PrPC surface inh 27 | PrPC TRFRET cf inactive | LD9 cytotox inactive
COc1ccc(C(=O)Nc2ccc3c(c2)C(=O)c2ccccc2C3=O)cc1OC	none
CC(=O)c1ccc(Oc2ccc(C(=O)c3ccc(C)c(C)c3)cc2[N+](=O)[O-])cc1	none
CC(C)NC(=O)C1C[C@@]1(C)C(NC(=O)OCc1ccccc1)c1ccccc1 (stereo partly drawn)	none (no result: PfHsp40 rescue, PrPC surface inh, CCHFV vOTU inh, PrP UTR inh)
COc1ccc(C2=Nn3c(nnc3-c3ccccc3C(F)(F)F)SC2)cc1OC1CCOC1 (stereo not drawn)	none
COc1cc(C=NO)nc(-c2ccccn2)c1	PfHsp40 rescue inconclusive, PrPC surface inh 37 (no result: ugtP null kill, Sa RN4220 lethal) | PrPC TRFRET cf 33 | LD9 cytotox 22
COc1ccc(OC2C=CC(c3ccccc3)OC2CON=CCC2C=CC(OC(C)=O)C(COC(C)=O)O2)cc1 (stereo not drawn)	none (no result: PfHsp40 rescue, PrPC surface inh, CCHFV vOTU inh, PrP UTR inh)
CC(C)CC(NC(=O)c1nc[nH]c1C(=O)N1CCC(C)CC1)C(=O)OCc1ccccc1 (stereo not drawn)	none (no result: PfHsp40 rescue, PrPC surface inh, CCHFV vOTU inh, PrP UTR inh)
O=C(CSc1nnc(-c2ccccc2)c(-c2ccccc2)n1)Nc1ncc(Cl)cc1Cl	none
CC(C)[C@H](NC(=O)OC(C)(C)C)c1nnc(S(=O)(=O)Cc2c(F)cccc2Cl)o1	PrPC surface inh 30 | PrPC TRFRET cf 28 | LD9 cytotox 66
O=c1c2ccccc2oc2ccc(C#CC3(O)CCCCC3)cc12	none
